Screens (PubChem)
Most compounds without a hit are left out; they make up all but 5.7% or so of the library.
FAS-TE inh: blocks the thioesterase domain of human fatty acid synthase; AID 602261; P49327; recombinant FAS-TE, OMFH fluorogenic substrate, fluorescence endpoint; inhibition, % at 15 µM; 0.67% of 360,000 active;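 active means compounds whose normalised, plate-corrected inhibition of enzyme fluorescence in the single-dose primary screen is 50% or more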;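 further: 0% = DMSO with enzyme and 100% = substrate without enzyme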
GRIN3A LBD mod: NR3A (human) ligand-binding domain modulation; NR3A LBD differential scanning fluorimetry, Tm shift; 0% = protein alone, 100% = glycine-bound protein; Tm shift relative to glycine control, % at 25 µM; 2.5% of 340,000 active; AID 1259313;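 active means melting temperature shift of at least 10% of the positive control shift, at one fixed dose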
MPTP block: blocks calcium-induced mitochondrial swelling. isolated mouse mitochondria, Ca2+ swelling absorbance, 30 min. AID 602449. inhibition, % at 10 µM. 1.4% of 360,000 active;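 active means inhibition of 50% or more, scaled per plate between neutral and stimulator controls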;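 further: 0% = DMSO wells given calcium and 100% = 1 mM EGTA wells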
rCAG binder: r(CAG) repeat RNA binding; TO-PRO-1 dye displacement fluorescence; inhibition, % at 3 µM; 1.3% of 370,000 active; AID 651821;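 active means inhibition above the plate cutoff, the mean of all test compounds on that plate plus 3 SD, cut at about 35% in these data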;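 further: 0% = DMSO alone and 100% = 100 µM mitoxantrone as full dye displacement; higher means more dye released from RNA so lower well fluorescence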
Myeloid diff MLP: myeloid differentiation induction | 1% of 360,000 active | ER-HoxA9 myeloid progenitors, lysozyme-GFP differentiation, flow cytometry | calls only at 10 µM;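 active means normalized GFP-positive differentiation at or above the plate's own cutoff, the solvent-only control mean plus 3 SD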;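 further: cells exposed to compound for four days before flow analysis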
Active calls of the source: *.

Fc1ccccc1Cn1ccc2ccc(-c3ccc4ccn(Cc5ccccc5F)c4c3)cc21 was read as rCAG binder 9.6.
Screening COc1ccc(C(=O)Nc2ccc(C(=O)Nc3cccc(C)c3)cc2)cc1 returned FAS-TE inh -4.9, GRIN3A LBD mod 14.2*, MPTP block 1.1, rCAG binder -0.6 and Myeloid diff MLP inactive.
`CCOC(=O)c1sc(=S)n(-c2ccccc2OC)c1N` gave FAS-TE inh -11.0, GRIN3A LBD mod 15.6*, MPTP block -1.8, rCAG binder -1.3 and Myeloid diff MLP inactive.
Screening Cn1c(CNC(=O)CCNC(=O)c2cccc(Cl)c2)cc(=O)n(C)c1=O returned FAS-TE inh -7.3, GRIN3A LBD mod 12.5*, MPTP block -1.4, rCAG binder -2.0 and Myeloid diff MLP inactive.
For CCN1CCN(C2=C(NS(=O)(=O)c3ccc(NC(C)=O)cc3)C(=O)c3ccccc3C2=O)CC1 the results were FAS-TE inh -2.1, GRIN3A LBD mod 14.5*, MPTP block -0.4, rCAG binder -5.4 and Myeloid diff MLP inactive.
Cc1nn(Cc2cccc(C(=O)O)c2)c(C)c1[N+](=O)[O-] was read as FAS-TE inh -2.4, GRIN3A LBD mod -1.0, MPTP block 0.6, rCAG binder -0.4 and Myeloid diff MLP inactive.
`CC(C)C[C@H]1CN([C@@H](CC(C)C)CN2CCCC2CN2C(=S)NC[C@@H]2Cc2ccc(O)cc2)C(=S)N1CC1CCCCC1` (stereo not given in full) gave FAS-TE inh -101.9, GRIN3A LBD mod 13.2*, MPTP block 3.9, rCAG binder 2.4 and Myeloid diff MLP inactive.
O=C(NCc1ccc(F)cc1)c1cc(C2CCCN(C(=O)c3cccs3)C2)on1 (stereo not given) was read as FAS-TE inh -5.5, MPTP block -0.6, rCAG binder 0.5 and Myeloid diff MLP inactive.
`CCS(=O)(=O)N1CCN(C(=O)c2ccc3nc(C)c(N(C)C(=O)CCc4ccccc4)n3c2)CC1` gave FAS-TE inh -7.2, MPTP block -0.1, rCAG binder 1.8 and Myeloid diff MLP inactive.
Screening COc1ccc(C(CNC(=O)C(C)Sc2ccccc2)N2CCOCC2)cc1 (stereo not given) returned FAS-TE inh -6.9, GRIN3A LBD mod -0.9, MPTP block 0.5, rCAG binder -11.5 and Myeloid diff MLP inactive.
For COc1ccc(C(=O)N/C(=C\c2ccc(Cl)cc2)C(=O)NCCN2CCOCC2)cc1 the results were FAS-TE inh 1.9, MPTP block 0.1, rCAG binder 0.4 and Myeloid diff MLP inactive.
`CCOC(=O)C1=C(C(=O)OCC)C2N(Cc3ccc(C(F)(F)F)cc3)c3ccccc3[C@@]23C[C@@H](C(=O)OC)N(S(=O)(=O)c2ccc(OC)cc2)C3=N1` (stereo not given in full) gave rCAG binder 8.8.
Screening Cc1ccc(C)c(Cn2cnc3c(cnn3C(C)(C)C)c2=O)c1 returned FAS-TE inh 13.3, GRIN3A LBD mod 0.1, MPTP block 43.3, rCAG binder 1.4 and Myeloid diff MLP inactive.
For CCc1c(O)nc(SCC(=O)Nc2ccccc2OC)n(-c2ccccc2C)c1=O the results were FAS-TE inh -4.3, GRIN3A LBD mod -0.7, MPTP block 0.7, rCAG binder 14.2 and Myeloid diff MLP inconclusive.
`Nc1cc2c(cc1Br)-c1ccc(F)cc1C2O` (stereo not given) gave FAS-TE inh -0.7, GRIN3A LBD mod 18.4*, MPTP block -0.4, rCAG binder 4.4 and Myeloid diff MLP inactive.
CCCCN(C(=O)C1CCCC1)c1c(N)n(CCC)c(=O)[nH]c1=O was read as FAS-TE inh -5.0, GRIN3A LBD mod 0.8, MPTP block -0.4, rCAG binder -2.4 and Myeloid diff MLP inactive.
For COc1ccccc1NC(=O)CSc1nc(O)cc(=O)n1C the results were FAS-TE inh -10.3, GRIN3A LBD mod 1.3, MPTP block -3.4, rCAG binder 19.1 and Myeloid diff MLP inactive.
Cc1ccc(C)c(N2CCN(C(=O)CCc3nc(-c4ccccc4)no3)CC2)c1 was read as FAS-TE inh 22.9, GRIN3A LBD mod 15.4*, MPTP block -1.1, rCAG binder 1.9 and Myeloid diff MLP inactive.
For COc1ccc(OC)c2[nH]c(C(=O)N/N=C/c3ccccc3O)cc12 the results were FAS-TE inh 15.6, GRIN3A LBD mod 17.6*, MPTP block 0.9 and rCAG binder 18.8.
Screening Cc1cccc(C(=O)Nc2ccc(S(=O)(=O)Nc3nc(C)cc(C)n3)cc2)c1 returned FAS-TE inh -2.8, GRIN3A LBD mod 12.6*, MPTP block 0.3, rCAG binder 10.1 and Myeloid diff MLP inactive.
Screening O=C(NCCO)C(=O)NCC1OCCCN1S(=O)(=O)c1cc(F)ccc1F (stereo not given) returned FAS-TE inh -2.5, GRIN3A LBD mod 136.0*, MPTP block 0.5, rCAG binder 2.4 and Myeloid diff MLP inactive.
O=C(Cc1c[nH]c2ccccc12)N1CCN(S(=O)(=O)c2ccc(Cl)cc2)CC1 was read as FAS-TE inh 5.9, GRIN3A LBD mod -2.2, MPTP block -1.5, rCAG binder 6.9 and Myeloid diff MLP inactive.
For Oc1ccc(-c2nc3ccc4ccccc4c3c3c2CCC3)cc1O the results were FAS-TE inh -3.8, GRIN3A LBD mod 13.1*, MPTP block 6.3, rCAG binder 23.8 and Myeloid diff MLP inactive.
Screening O=C(CS(=O)(=O)c1ccc(F)cc1)Nc1nnc(-c2ccccc2Cl)o1 returned FAS-TE inh -4.5, GRIN3A LBD mod -0.3, MPTP block -1.3, rCAG binder 12.8 and Myeloid diff MLP inactive.
For COc1cc([C@H]2OC[C@H]3[C@@H]2CO[C@@H]3c2ccc(O[C@H]3O[C@H](CO)[C@@H](O)[C@H](O)[C@H]3O)c(OC)c2)ccc1O[C@@H]1O[C@H](CO)[C@@H](O)[C@H](O)[C@H]1O the results were FAS-TE inh -6.2, GRIN3A LBD mod 15.7*, MPTP block -1.6, rCAG binder 2.0 and Myeloid diff MLP inactive.
`O=C(NCCOc1ccccc1)c1ccc2c(c1)S(=O)(=O)c1cc(Cl)ccc1C2=O` gave FAS-TE inh 25.5, GRIN3A LBD mod 1.8, MPTP block 1.5, rCAG binder 8.4 and Myeloid diff MLP inactive.
Screening CCOc1cccc(-c2nn3c(-c4cccc(C)c4)nnc3s2)c1 returned rCAG binder 1.8.
For CCc1c(C)nc2ncnn2c1NCCc1ccc(OC)c(OC)c1 the results were FAS-TE inh -5.5, GRIN3A LBD mod -1.2, MPTP block 14.4, rCAG binder -8.2 and Myeloid diff MLP inactive.
`COc1cc(/C=N/NC(=O)c2cc3ccccc3[nH]2)ccc1O` gave FAS-TE inh 0.0, GRIN3A LBD mod 33.8*, MPTP block 0.7, rCAG binder 8.2 and Myeloid diff MLP inactive.
COC(=O)[C@]12C[C@H](CC(=O)N3CCCC3)C(=O)N(Cc3ccc(Cl)cc3Cl)C1=C[C@H](COCc1ccccc1)O[C@@H]2C was read as rCAG binder 7.8.
Cc1[nH]nc(-c2ccc(O)cc2O)c1-c1ccc(Cl)cc1 was read as FAS-TE inh -47.7, GRIN3A LBD mod 22.7*, MPTP block 20.3, rCAG binder 3.2 and Myeloid diff MLP inactive.
Screening Cc1cccc(-c2cc3nc4c(c(N5CCC6(CC5)OCCO6)n3n2)CCCC4)c1 returned FAS-TE inh 30.3, GRIN3A LBD mod 15.3*, MPTP block 2.0, rCAG binder 1.6 and Myeloid diff MLP inactive.
